Measured values: publication PMC4336329 (PLoS ONE, 2015)
Screen size: about 310,000 compounds; about 14,000 (4.5%) showed an effect of 50% or more. The effect is printed as a negative number. The sample holds strong results, similar compounds and a random draw of the others, so the mix is not that of the screen.

biological target: human ether-à-go-go-related gene (hERG) potassium channel (human, UniProt Q12809); assay: primary screen, population patch clamp on CHO cells stably expressing hERG; higher = less effect of the substance
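Also: peak tail current of the secondary pulse compared with the same well before compound.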

human ether-à-go-go-related gene (hERG) potassium channel, sequence (Q12809 whole entry, looked up): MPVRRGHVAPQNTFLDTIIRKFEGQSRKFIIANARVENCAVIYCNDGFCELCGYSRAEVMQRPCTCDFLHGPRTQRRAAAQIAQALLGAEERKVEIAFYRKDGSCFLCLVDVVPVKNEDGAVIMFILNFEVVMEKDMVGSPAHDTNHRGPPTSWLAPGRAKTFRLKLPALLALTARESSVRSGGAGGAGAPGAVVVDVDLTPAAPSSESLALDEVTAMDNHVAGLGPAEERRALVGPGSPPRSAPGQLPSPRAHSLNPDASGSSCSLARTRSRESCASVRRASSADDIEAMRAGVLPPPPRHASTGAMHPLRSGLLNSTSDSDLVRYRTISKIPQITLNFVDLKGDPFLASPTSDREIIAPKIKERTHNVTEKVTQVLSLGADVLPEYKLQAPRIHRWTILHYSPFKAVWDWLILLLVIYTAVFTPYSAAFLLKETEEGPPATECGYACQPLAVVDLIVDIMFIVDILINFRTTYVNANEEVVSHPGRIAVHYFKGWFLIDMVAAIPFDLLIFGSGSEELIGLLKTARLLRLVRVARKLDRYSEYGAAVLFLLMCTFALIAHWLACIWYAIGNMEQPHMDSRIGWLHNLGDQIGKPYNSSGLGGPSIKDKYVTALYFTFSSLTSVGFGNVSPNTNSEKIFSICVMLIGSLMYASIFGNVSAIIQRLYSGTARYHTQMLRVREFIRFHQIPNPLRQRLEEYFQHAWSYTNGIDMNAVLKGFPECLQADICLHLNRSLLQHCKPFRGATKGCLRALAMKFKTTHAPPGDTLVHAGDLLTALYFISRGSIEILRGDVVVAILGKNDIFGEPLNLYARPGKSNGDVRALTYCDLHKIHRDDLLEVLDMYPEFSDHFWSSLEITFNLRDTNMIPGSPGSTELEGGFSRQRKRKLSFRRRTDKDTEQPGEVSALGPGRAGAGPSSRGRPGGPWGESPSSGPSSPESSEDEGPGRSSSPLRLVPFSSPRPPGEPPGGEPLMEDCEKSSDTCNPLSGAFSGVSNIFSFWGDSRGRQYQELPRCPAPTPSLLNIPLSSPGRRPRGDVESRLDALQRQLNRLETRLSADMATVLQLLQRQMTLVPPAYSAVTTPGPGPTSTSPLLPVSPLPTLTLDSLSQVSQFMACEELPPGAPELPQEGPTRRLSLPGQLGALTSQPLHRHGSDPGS

Compound	hERG current change (%, negative = inhibition) at 10uM [%]
O=C(c1cc(Cl)cc(Cl)c1)N1CCC(=O)N(C(COCc2ccccc2)Cc2ccccc2)CC1 (stereo not drawn)	-10
O=C(O)C(=O)O.O=[N+]([O-])c1cccc(CN2CCN(Cc3ccco3)CC2)c1	-4.34
CCN(CC(=O)NCc1ccc(F)cc1)C(=O)COc1ccc2ccccc2c1	-70.5
Cc1nc2ccccn2c1C(=O)N/N=C/c1ccc([N+](=O)[O-])cc1	2.88
CC(C)CCNC(=O)C1CCN(S(=O)(=O)c2ccc3c(c2)CC(C)N3C(=O)C2CCC2)CC1 (stereo not drawn)	-12.7
CC1(C)CC(=O)C(C(c2ccc(Br)cc2)C2C(=O)CC(C)(C)CC2=O)C(=O)C1	0.769
CCOC(=O)c1c(C)[nH]c(C(=O)COC(=O)CN2C(=O)C3CCCCC3C2=O)c1C (stereo not drawn)	-16.8
Cn1c(SCC(N)=O)nnc1-c1ccc(S(=O)(=O)N2CCCC2)cc1	4.87
Cc1oc2c(c1C(=O)NCc1cccnc1)C(=O)c1ccccc1C2=O	-47
CCOC(=O)c1ccccc1NC(=O)c1c(F)c(F)c(F)c(F)c1F	10.2
C=CCn1c(CCNC(=O)c2cccs2)nnc1SCC(=O)c1ccc(Br)cc1	-67.1
CCN1CCCC1CN(Cc1cc2ccc(C)cc2[nH]c1=O)C(=S)Nc1ccccc1C(=O)OC (stereo not drawn)	-85.2
CCc1ccc(CNC(=O)C2CCCN(c3nn4c(=O)cc(C)nc4s3)C2)cc1 (stereo not drawn)	-36.2
COc1cccc(NC(=O)c2ccc3c(c2)CCN3S(C)(=O)=O)c1	3.4
COc1cccc(CCc2nnc(CCC(=O)NCCc3cccc(C)n3)o2)c1	24.7
O=C(c1ccc(Cl)c(S(=O)(=O)NCc2ccco2)c1)N1CCN(c2ccc(F)cc2)CC1	-70.3
CCOP(=O)(c1ccccc1)c1nc(-c2ccccc2C)oc1N1CCCCC1 (stereo not drawn)	0.633
CC1Sc2ccc(S(=O)(=O)N3CCC(C(=O)NCc4ccc(Cl)cc4)CC3)cc2NC1=O (stereo not drawn)	-5.58
CC(C(=O)NCc1ccccn1)c1ccc([N+](=O)[O-])cc1 (stereo not drawn)	-49.5
Cc1ccc(SCc2cc(=O)[nH]c(N3CCOCC3)n2)cc1	-0.0128
c1ccc(-c2csc3ncnc(NCCCN4CCOCC4)c23)cc1	-13.2
CCOc1ccccc1CN1CCN(C2CCSCC2)CC1CCO (stereo not drawn)	-25.9
Cc1ccc2oc(C(=O)N3CCN(Cc4nccn4C)CC3)c(C)c2c1	-41.3
CCN(CC)CCNCc1ccc(-c2ccc(Cl)cc2)o1.Cl	-72.8

Compound	hERG current change (%, negative = inhibition) at 10uM [%]
Cc1ccc(Nc2c(-c3ccccn3)nc3cc(C)ccn23)cc1	-48.1
O=C(NCc1ccccc1)c1onc(CSc2ccccc2)c1C(=O)NCC1CC1	-33.4
COc1ccc(NC(=O)C2CCCN(CCCc3ccccc3)C2)cc1OCC(C)C.O=C(O)/C=C/C(=O)O (stereo not drawn)	-52.1
COc1ccccc1N1CCN(C(=O)C(C)N(c2ccccc2)S(C)(=O)=O)CC1 (stereo not drawn)	5.64
CCOC(=O)C(NC(=O)Cc1ccccc1)(Nc1cc(C)on1)C(F)(F)F (stereo not drawn)	3.97
O=C(c1cc(COc2cccc(C(F)(F)F)c2)on1)N1CCC(Oc2cccnc2)CC1	-64.1
Cc1ccc(S(=O)(=O)Nc2cc(C(=O)O)ccc2N2CCCCC2)cc1	9.4
CC(=O)N1CCN(c2ccc(NC(=O)c3ccc4c(c3)OCCO4)cc2Cl)CC1	-64.7
Cn1cc(CNCc2cn[nH]c2-c2ccc(F)cc2)c(-c2ccc3c(c2)OCCO3)n1	-21.6
CCOc1ccc(C(CC(=O)O)NC(=O)c2ccco2)cc1 (stereo not drawn)	11
COc1ccccc1N(CC1CO1)S(=O)(=O)c1ccc(C)cc1 (stereo not drawn)	18.9
Cc1cc(C)nc(N2CCCC(CCC(=O)NCc3ccc(F)c(F)c3)C2)n1 (stereo not drawn)	-1.25
Cc1cc(C)nc(Nc2nc(C)c3cc4c(cc3n2)OCO4)n1	-3.78
CCOC(=O)C1(Cc2ccc(Cl)cc2)CCN(C(=O)CCc2cnccn2)CC1	-50
Cc1cc(C)cc(C(=O)Nc2cccc(NC(=O)c3ccco3)c2)c1	-14.2
Cc1ccccc1C(=O)Nc1ccnn1C1CCN(Cc2cnn(C)c2)CC1	-26.5
O=C(CSc1nnc(-c2ccccc2)n1Cc1ccco1)NCc1ccc2c(c1)OCO2	-14.5
CCc1ccc2[nH]c(=O)c(CN(Cc3ccccc3OC)C(=O)Nc3ccccc3OC)cc2c1	3.47
O=C(CSc1ccc2nnc(-c3ccccc3)n2n1)N1CCCCC1	-59.7
Cc1cc(C(=O)COC(=O)c2cccnc2Cl)c(C)n1CC1CCCO1 (stereo not drawn)	-20.1
Cc1cc(NC(=O)c2cc(-c3ccccc3Cl)nc3ccccc23)no1	-0.229
Oc1cccc2nc3ccccc3nc12	2.6
Cc1ccc(S(=O)(=O)N(C)C)cc1NC(=O)COC(=O)C1CC1	16.2
Cc1ccc(SCc2nc(-c3ccccc3)no2)cc1	2.3
